Assay results reported in the supplement of paper PMC10849652.
Targets with a hit are over-represented here; the source holds about 7,900 in all. About 0.6% of all pairs of compound and target were hits.

Key:
Assay in all cases: log2 fold change, soluble protein after heating vs DMSO (PISA); higher = thermal stabilisation; K562 cells, 10 uM, 30 min; active = over 0.2 and 3.5 SD of the protein, either way, in both replicates (recomputed)
[1] = compound: NC(=O)Nc1cc(-c2cccc(F)c2)sc1C(=O)N[C@H]1CCCNC1
Summary of the method: (§1)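 K562 cells at 2×10^6 cells/mL were exposed to 10 μM compound for 30 min, then aliquots were heated for 3 min across 48°C-58°C, pooled, and extracted in PBS containing 0.5% NP-40 at 4°C. The supernatant after 21,000xg for 90 min was taken as soluble protein and measured by TMTpro 16plex LC-MS/MS with channel sums equalised. Thermal stability is reported relative to control samples, with values from duplicates. Fold changes are given on a log2 scale.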

[2] = compound: NC(=O)c1cnc(N[C@@H]2CCCC[C@@H]2N)nc1Nc1cccc(-n2nccn2)c1
Summary of the method: as §1

[3] = compound: NC1(c2ccc(-c3nc4ccn5c(=O)[nH]nc5c4cc3-c3ccccc3)cc2)CCC1
Summary of the method: as §1

[4] = compound: NCC(=O)Nc1ccc(-n2nc(C(F)(F)F)cc2-c2ccc3c(ccc4ccccc43)c2)cc1
Summary of the method: as §1

entinostat = compound: Nc1ccccc1NC(=O)c1ccc(CNC(=O)OCc2cccnc2)cc1 [entinostat]
Summary of the method: as §1

vorinostat = compound: O=C(CCCCCCC(=O)Nc1ccccc1)NO [vorinostat]
Summary of the method: as §1

citarinostat = compound: O=C(CCCCCCNC(=O)c1cnc(N(c2ccccc2)c2ccccc2Cl)nc1)NO [citarinostat]
Summary of the method: as §1

silmitasertib = compound: O=C(O)c1ccc2c(c1)nc(Nc1cccc(Cl)c1)c1ccncc12 [silmitasertib]
Summary of the method: as §1

[5] = compound: O=C1NC(=O)C(c2cnc3ccccn23)=C1c1cn2c3c(cc(F)cc13)CN(C(=O)N1CCCCC1)CC2
Summary of the method: as §1

[6] = compound: c1cc(OCCN2CCCCC2)cc(-c2n[nH]c3ccc(-c4nnc[nH]4)cc23)c1
Summary of the method: as §1

entospletinib = compound: c1cn2cc(-c3ccc4cn[nH]c4c3)nc(Nc3ccc(N4CCOCC4)cc3)c2n1 [entospletinib]
Summary of the method: as §1

Measured: log2 fold change

LPIN3 isoform 2 (UniProt Q9BQK8)
inactive: [1] 0.014 | [2] -0.027 | [3] -0.044 | [4] 0.041 | entinostat -0.006 | vorinostat 0.011 | citarinostat 0.001 | silmitasertib -0.116 | [5] -0.054 | [6] -0.142 | entospletinib 0.08

IPO13 (UniProt O94829)
Chain of UniProt O94829 (O94829 whole entry, looked up): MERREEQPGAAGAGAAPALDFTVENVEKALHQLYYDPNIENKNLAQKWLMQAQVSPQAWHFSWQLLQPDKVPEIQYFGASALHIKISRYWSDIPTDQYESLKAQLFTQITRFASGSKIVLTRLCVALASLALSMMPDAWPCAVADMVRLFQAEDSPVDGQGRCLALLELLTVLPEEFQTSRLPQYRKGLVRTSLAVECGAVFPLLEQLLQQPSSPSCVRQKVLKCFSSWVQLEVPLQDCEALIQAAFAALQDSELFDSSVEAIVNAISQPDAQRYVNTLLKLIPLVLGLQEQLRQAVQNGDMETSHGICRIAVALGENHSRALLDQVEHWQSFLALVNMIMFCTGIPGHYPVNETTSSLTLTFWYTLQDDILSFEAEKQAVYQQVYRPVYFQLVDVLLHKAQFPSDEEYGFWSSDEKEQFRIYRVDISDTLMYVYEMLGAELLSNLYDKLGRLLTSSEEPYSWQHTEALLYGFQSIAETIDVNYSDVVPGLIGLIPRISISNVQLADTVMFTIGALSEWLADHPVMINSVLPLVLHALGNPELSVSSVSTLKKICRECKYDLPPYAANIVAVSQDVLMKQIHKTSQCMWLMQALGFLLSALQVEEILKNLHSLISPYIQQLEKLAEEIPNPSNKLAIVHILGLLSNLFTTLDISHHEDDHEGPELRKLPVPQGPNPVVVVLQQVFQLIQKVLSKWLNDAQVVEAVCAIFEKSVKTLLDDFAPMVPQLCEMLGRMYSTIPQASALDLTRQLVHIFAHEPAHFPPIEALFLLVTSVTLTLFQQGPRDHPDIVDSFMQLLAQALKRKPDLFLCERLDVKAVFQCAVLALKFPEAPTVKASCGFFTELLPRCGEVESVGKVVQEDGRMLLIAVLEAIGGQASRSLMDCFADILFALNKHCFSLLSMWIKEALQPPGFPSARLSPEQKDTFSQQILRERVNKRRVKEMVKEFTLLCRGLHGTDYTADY
inactive: [1] 0.051 | [2] -0.101 | [3] -0.206 | [4] -0.112 | entinostat 0.012 | vorinostat 0.138 | citarinostat 0.067 | silmitasertib 0.081 | [5] -0.046 | [6] -0.175 | entospletinib 0.106

KSR1 (UniProt Q8IVT5)
inactive: [1] -0.333 | [2] -0.049 | [3] 0.236 | [4] -0.111 | entinostat 0.044 | vorinostat 0.013 | citarinostat 0.045 | silmitasertib -0.279 | [5] -0.118 | [6] -0.193 | entospletinib 0.038

LPCAT3 (UniProt Q6P1A2)
Chain of UniProt Q6P1A2 (Q6P1A2 whole entry, looked up): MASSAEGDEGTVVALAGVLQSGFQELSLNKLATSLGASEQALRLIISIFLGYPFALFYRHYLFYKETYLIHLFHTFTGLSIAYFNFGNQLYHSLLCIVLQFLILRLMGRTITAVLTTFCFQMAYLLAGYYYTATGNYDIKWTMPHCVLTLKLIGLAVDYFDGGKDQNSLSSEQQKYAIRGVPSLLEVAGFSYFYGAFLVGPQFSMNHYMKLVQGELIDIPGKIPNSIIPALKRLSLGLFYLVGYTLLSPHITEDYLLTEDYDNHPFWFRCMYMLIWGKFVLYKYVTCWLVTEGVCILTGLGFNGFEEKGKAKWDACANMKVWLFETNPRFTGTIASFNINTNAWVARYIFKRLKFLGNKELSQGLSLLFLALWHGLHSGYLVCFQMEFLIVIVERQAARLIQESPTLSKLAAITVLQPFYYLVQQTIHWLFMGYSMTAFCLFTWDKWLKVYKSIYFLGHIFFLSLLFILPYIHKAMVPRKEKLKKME
inactive: [1] -0.074 | [2] -0.105 | [3] -0.185 | [4] -0.229 | entinostat 0.044 | vorinostat 0.024 | citarinostat 0.087 | silmitasertib 0.05 | [5] -0.091 | [6] 0.072 | entospletinib 0.012

MAPKAPK5 (UniProt Q8IW41)
Chain of UniProt Q8IW41 (Q8IW41 whole entry, looked up): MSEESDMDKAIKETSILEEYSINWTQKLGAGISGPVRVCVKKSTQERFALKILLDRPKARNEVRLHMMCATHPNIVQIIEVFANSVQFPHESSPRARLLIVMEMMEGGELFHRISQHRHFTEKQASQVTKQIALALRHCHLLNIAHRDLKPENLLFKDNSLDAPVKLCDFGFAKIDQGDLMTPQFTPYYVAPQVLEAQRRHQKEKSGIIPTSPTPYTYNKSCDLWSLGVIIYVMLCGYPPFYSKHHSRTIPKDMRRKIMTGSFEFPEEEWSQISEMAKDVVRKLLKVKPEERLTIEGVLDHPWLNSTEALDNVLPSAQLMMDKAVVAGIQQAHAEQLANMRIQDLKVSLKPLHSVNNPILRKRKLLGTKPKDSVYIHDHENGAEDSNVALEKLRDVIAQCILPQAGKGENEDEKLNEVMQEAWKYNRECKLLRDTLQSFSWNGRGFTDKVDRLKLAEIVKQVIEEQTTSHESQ
active: [1] 0.382
inactive: [2] 0.029 | [3] -0.051 | [4] -0.009 | entinostat 0.027 | vorinostat 0.053 | citarinostat -0.003 | silmitasertib -0.044 | [5] -0.078 | [6] 0.213 | entospletinib -0.03

LUC7L3 (UniProt O95232)
Chain of UniProt O95232 (O95232 whole entry, looked up): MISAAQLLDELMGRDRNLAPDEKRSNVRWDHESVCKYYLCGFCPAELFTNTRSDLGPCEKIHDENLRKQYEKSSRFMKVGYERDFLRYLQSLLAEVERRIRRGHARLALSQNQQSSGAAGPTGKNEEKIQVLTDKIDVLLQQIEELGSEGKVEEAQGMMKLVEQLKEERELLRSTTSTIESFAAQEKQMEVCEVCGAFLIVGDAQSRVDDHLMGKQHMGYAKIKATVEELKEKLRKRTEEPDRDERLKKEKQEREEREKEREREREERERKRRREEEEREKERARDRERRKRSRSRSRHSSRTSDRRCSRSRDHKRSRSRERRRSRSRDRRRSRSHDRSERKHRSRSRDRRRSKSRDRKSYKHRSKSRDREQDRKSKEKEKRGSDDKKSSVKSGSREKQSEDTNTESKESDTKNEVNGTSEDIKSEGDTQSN
inactive: [1] -0.203 | [2] -0.017 | [3] 0.058 | [4] -0.076 | entinostat -0.051 | vorinostat -0.008 | citarinostat 0.083 | silmitasertib -0.156 | [5] 0.086 | [6] -0.086 | entospletinib -0.005

MFSD11 (UniProt O43934)
Chain of UniProt O43934 (O43934 whole entry, looked up): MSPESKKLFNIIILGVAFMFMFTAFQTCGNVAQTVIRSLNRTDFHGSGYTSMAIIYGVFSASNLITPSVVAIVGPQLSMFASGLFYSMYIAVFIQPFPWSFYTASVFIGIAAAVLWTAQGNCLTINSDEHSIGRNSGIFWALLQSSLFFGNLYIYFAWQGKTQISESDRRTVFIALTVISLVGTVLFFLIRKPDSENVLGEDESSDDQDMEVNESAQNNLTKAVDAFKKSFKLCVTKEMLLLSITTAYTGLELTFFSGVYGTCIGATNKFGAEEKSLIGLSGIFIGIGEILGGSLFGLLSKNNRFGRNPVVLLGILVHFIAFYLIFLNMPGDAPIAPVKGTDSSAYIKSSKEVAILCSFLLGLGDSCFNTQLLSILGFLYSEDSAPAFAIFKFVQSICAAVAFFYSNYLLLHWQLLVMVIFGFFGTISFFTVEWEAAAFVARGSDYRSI
inactive: [1] 0.035 | [2] 0.038 | [3] -0.202 | [4] 0.002 | entinostat -0.112 | vorinostat -0.028 | citarinostat -0.096 | silmitasertib 0.044 | [5] -0.04 | [6] 0.063 | entospletinib 0.109

KPNA1 (UniProt P52294)
inactive: [1] -0.02 | [2] -0.014 | [3] -0.047 | [4] -0.058 | entinostat 0.099 | vorinostat 0.036 | citarinostat 0.166 | silmitasertib 0.088 | [5] 0.064 | [6] -0.037 | entospletinib 0.022

LARP4B (UniProt Q92615)
Chain of UniProt Q92615 (Q92615 whole entry, looked up): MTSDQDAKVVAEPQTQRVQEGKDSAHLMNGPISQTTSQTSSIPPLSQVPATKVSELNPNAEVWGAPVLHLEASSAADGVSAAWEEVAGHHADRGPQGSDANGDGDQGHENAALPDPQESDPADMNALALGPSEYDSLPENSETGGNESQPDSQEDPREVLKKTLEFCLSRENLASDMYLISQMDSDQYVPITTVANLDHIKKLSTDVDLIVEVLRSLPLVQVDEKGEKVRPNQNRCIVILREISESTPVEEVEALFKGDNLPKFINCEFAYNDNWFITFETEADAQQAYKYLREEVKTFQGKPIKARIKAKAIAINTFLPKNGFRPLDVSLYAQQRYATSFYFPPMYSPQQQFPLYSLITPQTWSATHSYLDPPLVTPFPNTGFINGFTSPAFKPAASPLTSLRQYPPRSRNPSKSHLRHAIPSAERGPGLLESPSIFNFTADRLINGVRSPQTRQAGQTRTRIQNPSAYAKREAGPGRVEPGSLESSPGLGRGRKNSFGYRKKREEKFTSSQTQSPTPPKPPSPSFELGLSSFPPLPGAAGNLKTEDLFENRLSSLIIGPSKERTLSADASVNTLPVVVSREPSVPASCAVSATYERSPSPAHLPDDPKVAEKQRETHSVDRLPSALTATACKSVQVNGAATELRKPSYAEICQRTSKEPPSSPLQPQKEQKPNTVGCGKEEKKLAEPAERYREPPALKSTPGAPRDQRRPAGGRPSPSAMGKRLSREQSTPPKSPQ
inactive: [1] 0.028 | [2] -0.042 | [3] 0.048 | [4] 0.022 | entinostat 0.038 | vorinostat 0.027 | citarinostat -0.001 | silmitasertib 0.008 | [5] 0.086 | [6] -0.112 | entospletinib 0.063

JMJD6 isoform 3 (UniProt Q6NYC1)
inactive: [1] 0.01 | [2] -0.057 | [3] -0.068 | [4] -0.019 | entinostat 0.039 | vorinostat 0.048 | citarinostat 0.064 | silmitasertib 0.081 | [5] -0.061 | [6] -0.014 | entospletinib 0.006

ME2 (UniProt P23368)
Chain of UniProt P23368 (P23368 whole entry, looked up): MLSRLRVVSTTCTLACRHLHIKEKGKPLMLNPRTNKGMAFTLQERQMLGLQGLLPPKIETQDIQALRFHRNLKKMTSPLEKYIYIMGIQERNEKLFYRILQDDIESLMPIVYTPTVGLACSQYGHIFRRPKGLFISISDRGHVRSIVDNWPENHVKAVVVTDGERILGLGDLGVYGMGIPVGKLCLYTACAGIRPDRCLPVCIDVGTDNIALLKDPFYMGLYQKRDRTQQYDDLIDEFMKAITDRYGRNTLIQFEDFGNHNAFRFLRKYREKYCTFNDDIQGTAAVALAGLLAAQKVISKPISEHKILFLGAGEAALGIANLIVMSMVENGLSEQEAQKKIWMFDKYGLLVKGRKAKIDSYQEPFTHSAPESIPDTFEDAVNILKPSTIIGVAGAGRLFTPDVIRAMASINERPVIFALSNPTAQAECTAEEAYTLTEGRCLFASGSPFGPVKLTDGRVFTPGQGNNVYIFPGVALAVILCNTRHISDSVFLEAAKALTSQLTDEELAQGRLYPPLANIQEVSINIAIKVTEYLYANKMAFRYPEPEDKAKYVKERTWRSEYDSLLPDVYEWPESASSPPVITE
inactive: [1] -0.015 | [2] -0.034 | [3] 0.07 | [4] -0.033 | entinostat -0.013 | vorinostat 0.058 | citarinostat 0.025 | silmitasertib 0.186 | [5] -0.017 | [6] -0.093 | entospletinib 0.008

LUC7L2 (UniProt Q9Y383)
Chain of UniProt Q9Y383 (Q9Y383 whole entry, looked up): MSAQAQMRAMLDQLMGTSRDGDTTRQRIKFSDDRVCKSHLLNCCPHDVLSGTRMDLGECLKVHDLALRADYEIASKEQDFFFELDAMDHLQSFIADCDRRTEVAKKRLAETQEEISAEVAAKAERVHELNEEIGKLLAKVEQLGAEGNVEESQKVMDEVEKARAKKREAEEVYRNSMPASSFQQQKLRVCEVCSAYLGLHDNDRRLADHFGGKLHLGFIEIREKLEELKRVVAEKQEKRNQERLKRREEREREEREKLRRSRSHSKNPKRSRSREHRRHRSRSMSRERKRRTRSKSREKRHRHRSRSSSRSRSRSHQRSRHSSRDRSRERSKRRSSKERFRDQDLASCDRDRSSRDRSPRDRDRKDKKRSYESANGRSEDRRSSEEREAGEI
inactive: [1] -0.221 | [2] -0.025 | [3] 0.09 | [4] -0.133 | entinostat 0.025 | vorinostat 0.029 | citarinostat 0.074 | silmitasertib -0.233 | [5] 0.002 | [6] -0.095 | entospletinib 0

IRAK4 (UniProt Q9NWZ3)
Chain of UniProt Q9NWZ3 (Q9NWZ3 whole entry, looked up): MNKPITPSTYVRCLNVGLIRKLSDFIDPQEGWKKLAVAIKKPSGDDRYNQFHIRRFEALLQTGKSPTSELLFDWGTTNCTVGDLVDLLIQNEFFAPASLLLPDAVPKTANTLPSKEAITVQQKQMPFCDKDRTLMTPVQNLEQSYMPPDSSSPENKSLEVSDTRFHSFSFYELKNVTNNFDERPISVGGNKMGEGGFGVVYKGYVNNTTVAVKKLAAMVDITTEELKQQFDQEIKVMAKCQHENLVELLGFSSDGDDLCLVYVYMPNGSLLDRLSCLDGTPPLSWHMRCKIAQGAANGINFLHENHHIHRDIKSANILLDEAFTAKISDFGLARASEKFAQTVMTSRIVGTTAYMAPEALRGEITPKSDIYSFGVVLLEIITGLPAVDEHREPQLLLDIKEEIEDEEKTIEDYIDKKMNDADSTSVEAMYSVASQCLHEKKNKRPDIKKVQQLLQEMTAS
inactive: [2] -0.088 | [4] -0.008 | entinostat 0.053 | vorinostat 0.05 | citarinostat 0.002 | silmitasertib 0.027 | [5] -0.024 | [6] -0.019 | entospletinib 0.096
active: [1] 0.349 | [3] -0.281

IGFBP2 (UniProt P18065)
inactive: [1] 0.026 | [2] -0.043 | [3] -0.242 | [4] -0.037 | entinostat 0.04 | vorinostat 0.351 | citarinostat -0.068 | silmitasertib 0.267 | [5] -0.143 | [6] 0.064 | entospletinib 0.092

IRF3 (UniProt Q14653)
inactive: [2] -0.021 | [3] -0.021 | [4] -0.022 | entinostat -0.078 | vorinostat 0.06 | citarinostat 0.028 | silmitasertib -0.044 | [5] -0.047 | [6] -0.028 | entospletinib -0.022
active: [1] 0.221

INPP5B (UniProt P32019)
inactive: [1] 0.106 | [2] -0.066 | [3] -0.003 | [4] -0.108 | entinostat 0 | vorinostat 0.128 | citarinostat -0.016 | silmitasertib 0.167 | [5] 0.118 | [6] 0.014 | entospletinib 0.026
